Calb FLC: C. albicans growth inhibition with fluconazole, primary screen, CaCi-2 strain, Alamar Blue fluorescence | C. albicans CaCi-2 (fluconazole-resistant clinical isolate) + fluconazole, 48 h | 0.57% of 300,000 active | growth inhibition, % (concentration not given with the values);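 active = growth inhibition above about 58% in most replicates, limit read from the data, passing the limit was not always enough; inconclusive = exactly half the replicates above a set limit; inactive = most replicates below a set limit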;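 also: all wells also contain fluconazole at 8 µg/ml as a sub-toxic cotreatment; 0% = median of DMSO wells and 100% = median of geldanamycin control wells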
Mdm2-MdmX inh: inhibitors of human Mdm2-MdmX association, primary screen, cell-based, luminescence, split luciferase, SaOS-2, uHTS; Protein Mdm4 (Homo sapiens) + E3 ubiquitin-protein ligase Mdm2 (Homo sapiens), …; SaOS-2 split-luciferase Mdm2/MdmX complementation; inhibition, % at 8 µM; 3% of 330,000 active;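 active = inhibition of at least 50% at 8 µM in the primary screen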
Target sequence (O15151 whole entry, looked up): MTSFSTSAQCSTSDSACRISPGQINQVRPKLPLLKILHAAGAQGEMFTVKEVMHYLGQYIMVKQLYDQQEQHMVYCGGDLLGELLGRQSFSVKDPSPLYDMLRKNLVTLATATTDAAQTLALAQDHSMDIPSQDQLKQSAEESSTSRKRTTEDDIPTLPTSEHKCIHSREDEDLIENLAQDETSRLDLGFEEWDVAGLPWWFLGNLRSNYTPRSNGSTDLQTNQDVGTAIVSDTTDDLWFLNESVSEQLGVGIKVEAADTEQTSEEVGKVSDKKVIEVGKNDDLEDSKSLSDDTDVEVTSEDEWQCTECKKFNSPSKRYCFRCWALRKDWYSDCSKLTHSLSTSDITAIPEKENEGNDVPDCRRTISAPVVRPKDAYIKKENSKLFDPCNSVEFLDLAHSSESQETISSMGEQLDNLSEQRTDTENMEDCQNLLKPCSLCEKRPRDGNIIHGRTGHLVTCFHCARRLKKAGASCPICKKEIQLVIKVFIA
Target sequence (Q00987 whole entry, looked up): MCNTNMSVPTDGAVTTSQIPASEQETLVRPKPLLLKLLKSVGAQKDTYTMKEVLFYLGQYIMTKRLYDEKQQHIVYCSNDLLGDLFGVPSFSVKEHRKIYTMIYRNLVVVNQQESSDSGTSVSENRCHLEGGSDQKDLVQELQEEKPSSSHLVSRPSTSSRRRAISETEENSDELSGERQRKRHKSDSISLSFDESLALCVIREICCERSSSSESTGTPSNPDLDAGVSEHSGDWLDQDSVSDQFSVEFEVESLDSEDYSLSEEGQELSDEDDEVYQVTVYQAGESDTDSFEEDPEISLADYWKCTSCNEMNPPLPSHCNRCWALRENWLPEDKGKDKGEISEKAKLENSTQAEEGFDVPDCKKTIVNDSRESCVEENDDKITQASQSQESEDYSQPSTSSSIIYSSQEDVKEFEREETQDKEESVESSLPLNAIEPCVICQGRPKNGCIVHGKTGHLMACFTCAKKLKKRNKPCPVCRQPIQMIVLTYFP
MPTP inh: mitochondrial permeability transition pore inhibitors, primary screen, biochemical, isolated mouse mitochondria, absorbance; Ca2+ swelling absorbance, 30 min; inhibition, % at 10 µM; 1.4% of 360,000 active; AID 602449, 2012;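 active = inhibition of 50% or more, scaled per plate between neutral and stimulator controls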;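 also: 0% = DMSO wells given calcium and 100% = 1 mM EGTA wells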
Beta apoptosis: inhibitors of cytokine-induced beta cell apoptosis, primary screen, luminescence | 0.8% of 300,000 active | AID 435005, 2010 | INS-1E cytokine-induced death, ATP luminescence, 48 h; percent of positive-control rescue, neutral wells zero | protection from apoptosis, % (test concentration not listed);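 active = Every replicate reaches about 75%, or at least half do and their mean reaches it too, limit read from the data; inconclusive = At least half of replicates reach the limit but their mean does not; inactive = Under half of replicates reach the limit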;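 also: 0% = cytokine-treated negative control wells and 100% = positive control rescue; higher means more ATP so stronger rescue from cytokine killing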
CSC inhib: cancer stem cell viability inhibitors, primary screen, luminescence; AID 2717, 2010; inhibition, % at 7.5 µM; 1.1% of 300,000 active; cancer stem cell-like cells viability; in the data active = inhibition above about 75%; inconclusive = no clear call, values can overlap the other calls; tested in HMLE shEcad cells
Mdm2 MdmX conf: Mdm2-MdmX complex disruptors, retested hits, confirmation, luminescence, single concentration; shares compounds with Mdm2-MdmX inh; Mdm2-MdmX binding, luminescent assay; inhibition, % at 8 µM; 55% of 10,000 active; in the data active = inhibition above about 40%
Full FLuc ctr: full-length luciferase signal inhibition, confirmation, counter-screen for Mdm2/MdmX interaction inhibitor project, cell-based, single concentration, SaOS-2. shares compounds with Mdm2-MdmX inh. SaOS-2 full-length luciferase counterscreen, luminescence. AID 504607, 2011. inhibition, % at 8 µM. 77% of 6,200 active;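 active = mean inhibition at 8 µM reaching about 37%, which flags the compound as non-specific, limit read from the data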;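 also: p53-null SaOS-2 cells with luciferase driven by a doxycycline-inducible promoter; compound on cells about two nights before reading with doxycycline added after day one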
* = called active by the depositor; ? = inconclusive; . = not tested or not shown. This is a sample that favours compounds with a hit; in the whole collection about 4.8% have one here.

SMILES	Calb FLC	Mdm2-MdmX inh	MPTP inh	Beta apoptosis	CSC inhib	Mdm2 MdmX conf	others
Cc1cccc(NC(=O)CSc2nc3[nH]ncc3c(=O)n2-c2ccccc2)c1	3.1	21.8	.	-7.1	3.8	.
CCc1nc2c(OCC=C(C)C)cccn2c1N(C)C(=O)c1ccc(OC)cc1	.	.	-0.2	.	.	.
COc1ccc(-c2oc3ccc(-c4ccc5c(c4)OCO5)cc3c2C#CC2(O)CCCCC2)cc1	12.8	65.0*	0.2	.	19.6	29.1
Cc1nc(Nc2ccncc2)c2oc3ccccc3c2n1	-1.2	72.5*	-1.5	47.0	-1.8	54.8*	Full FLuc ctr=47.5*
COC(=O)c1ccc(/C=C2/SC(=S)N(CCCC(=O)Nc3ccccn3)C2=O)cc1	7.0	75.5*	1.4	-11.9	63.0	32.4
Cc1ccc(CC2(C)C(=O)Nc3c(Cl)cccc32)cc1 (stereo unspecified)	.	.	-1.4	.	.	.
CCOC(=O)CNC(=O)CSc1nnc(NC(=O)c2ccc(C)cc2)s1	-7.6	53.7*	-1.5	-0.2	1.6	40.5*	Full FLuc ctr=68.2*
O=C(CCOc1ccccc1)Nc1ccccc1F	-8.9	18.5	-1.5	-5.7	-2.2	.
CCOC(=O)c1ccc(NC(=O)COc2ccccc2CNCCc2ccccc2)cc1	-2.7	62.8*	16.0	21.6	-5.8	16.1
COc1ccc(-c2nc(CN3CCC(C(=O)NC4CCN(Cc5ccccc5)CC4)CC3)c(C)o2)cc1OC	-27.8	80.3*	0.2	10.0	-11.6	49.4*	Full FLuc ctr=54.6*
CC(=O)Nc1ccc(C(=O)N2CCCC(c3cc(C(=O)Nc4ccccc4)no3)C2)cc1 (stereo unspecified)	.	.	-1.3	.	.	.
O=[N+]([O-])c1c(Nc2ccccn2)cc(Cl)c2nonc12	-5.5	100.3*	1.4	114.7*	96.1*	100.1*	Full FLuc ctr=0.8
Cc1ccc(C(=O)Nc2nc(-c3ccccn3)cs2)cc1S(=O)(=O)N1CCOCC1	.	88.6*	-3.6	90.0*	.	81.3*	Full FLuc ctr=23.2
Cc1ccc(-c2nnn3c2nc(NC(C)C)c2ccccc23)cc1	-9.5	32.0	2.5	4.2	6.9	.
CCOc1ccc(CCNC(=O)COC(=O)c2cccc(S(=O)(=O)N3CCCC3)c2)cc1OCC	-7.7	10.1	-2.5	-7.5	-4.7	.
CN(C)c1ccc2c(=O)c3ccccc3oc2n1	.	.	-0.6	.	.	.
COc1ccc(CCN2C(=O)CSCC2(C)C(=O)Nc2ccc3c(c2)OCCO3)cc1OC (stereo unspecified)	.	.	1.5	.	.	.
CC1(C(=O)NS(=O)(=O)C2CC2)CCCN(C(=O)COCc2ccccc2)C1 (stereo unspecified)	.	.	0.6	.	.	.
CCOC(=O)N1CCN(S(=O)(=O)c2ccc(C(=O)NNc3nc4c(C)cccc4s3)cc2)CC1	0.1	52.8*	3.1	54.5	.	41.0*	Full FLuc ctr=47.2*
COc1cc(-c2ccc3oc(-c4cccc(C)c4)c(C#CC4(O)CCCCC4)c3c2)cc(OC)c1OC	.	55.8*	0.3	-0.8	80.6*	11.3
CCc1ccc(N2C=C(C(=O)OC)C(c3cccc4ccccc34)C(C#N)=C2N)cc1 (stereo unspecified)	.	.	1.2	.	.	.
CCOc1ccc(Cl)cc1-c1cc(C(=O)NC2CCCCC2)[nH]n1	.	.	-0.7	.	.	.
COc1cccc(-c2ccc3ncnc(NCc4ccc5c(c4)OCO5)c3c2)c1	.	74.2*	1.7	-26.9	.	75.8*	Full FLuc ctr=53.0*
COc1ccc(N2CCN(C(=O)Cn3ncc4c([nH]c5ccccc54)c3=O)CC2)cc1	-0.1	50.1*	1.6	-1.8	8.4	15.8
Cc1ccc2[nH]c3c(c2c1)CCCC3NC(=O)CCl (stereo unspecified)	-0.6	80.4*	0.2	-18.0	39.4	30.6	Full FLuc ctr=17.5
SMILES	Calb FLC	Mdm2-MdmX inh	MPTP inh	Beta apoptosis	CSC inhib	Mdm2 MdmX conf	others
COc1ccccc1/C=C1\SC(=S)N(CCC(=O)NCCc2ccc(O)cc2)C1=O	-1.9	59.6*	-0.2	.	-17.3	38.2	Full FLuc ctr=68.8*
Cc1ccc(-c2cc(-c3ccc4c(c3)OCO4)c(C#N)c(N)n2)o1	26.1	56.7*	-1.1	-7.1	2.3	26.8
Cc1ccccc1CN1CCN(CC(=O)NCc2ccccc2)CC1	-7.6	5.2	0.5	-1.7	4.8	.
COc1ccc(-c2oc3ncnc(NCCN4CCOCC4)c3c2-c2ccc(OC)cc2)cc1	25.2	79.7*	1.3	41.5	33.7	36.9
O=C1C=C(c2ccc3ncccc3c2)C[C@@H](c2ccc(F)cc2)C1	.	32.2	-2.5	9.0	18.1	.
CN(CC(=O)Nc1ccccc1Cl)C(=O)CN1C(=O)NC(c2ccccc2)(c2ccccc2)C1=O	.	-12.0	-0.5	-10.0	-9.1	.
COc1cc2c3nnc(-c4ccc(F)cc4)c-3cn(Cc3ccc(C)cc3)c2cc1OC	-3.1	78.2*	10.7	8.3	-1.2	72.3*	Full FLuc ctr=68.2*
Cc1ccc(NC(=O)Nc2cccc(C)n2)cc1	-3.7	-125.8	1.5	-3.8	-15.4	.
CC1=NN(c2ccccc2)C(=O)/C1=C\C=C\c1ccccc1	2.9	66.4*	0.2	38.7	101.8*	44.6*	Full FLuc ctr=28.9
COC(=O)[C@@]1(Cc2ccc(OC)cc2)[C@@H]2C(=CC(=O)[C@H]2CC(=O)C(=O)N2CCCC2)CN1C(=O)c1ccccc1	.	69.1*	-1.0	-16.2	37.5	22.1
CCCCNC(=O)c1nc(C2CCN(S(=O)(=O)c3ccc(OC(F)(F)F)cc3)CC2)oc1-c1ccccc1	.	.	-0.3	.	.	.
COc1ccc(NC(=O)c2cc(CC(C)C)nc3ccccc23)cc1	26.5	91.0*	1.2	-4.1	-2.3	89.9*	Full FLuc ctr=51.7*
COc1ccc2[nH]c(=O)c(COC(=O)c3cccs3)cc2c1	-3.9	-50.4	-0.6	-1.9	-8.1	.
O=C(O)c1cc2ccccc2c(N=Nc2cccnc2)c1O	41.4	61.2*	1.4	-35.6	22.9	32.5
COc1ccccc1C1CCN(C(=O)c2ccccc2)CC1	-0.5	-24.4	0.3	-1.6	3.4	.
CCNC(=O)C1CCCN(C(=O)Cc2ccc3ccccc3c2)CC1 (stereo unspecified)	.	.	0.6	.	.	.
Cc1ccc(NC(=S)N(C)C(c2ccccc2)c2ccccc2)cc1C	1.6	59.0*	0.9	3.5	27.8	24.8
N/C(=N\c1nc2ccccc2o1)NC(=O)c1cccc(Br)c1	-6.6	59.5*	0.9	10.2	1.2	12.8
COc1ccccc1C(=O)N1CCN(C(=O)[C@H]2O[C@@H](n3ccc(N)nc3=O)[C@H](O)[C@@H]2O)CC1	.	.	-1.3	.	.	.
